Activity calls are given as the source filed them. Where a call stands in place of a potency, no number is given. The call rests on the fitted dose curve.

This test is described as follows: qHTS assay to identify small molecule agonists of the sonic hedgehog signaling (Shh) pathway (AID 1259368).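 Further: NIH/3T3-derived 3T3Gli1-Luc cells carrying a stable Gli1-driven firefly luciferase reporter; nearly all actives have a fitted effect of over 15% in size.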 The settings on record: NIH/3T3 Gli1-Luc reporter, luciferase, 24 h; series mostly up to 92.4 µM. The text has this: National Center for Advancing Translational Sciences [NCATS]
NIH Chemical Genomics Center [NCGC]
U.S. Environmental Protection Agency [EPA]
National Institutes of Environmental Health Sciences [NIEHS]
National Toxicology Program [NTP]
The sonic hedgehog (Shh) pathway is essential for normal embryonic development. Dysregulation of the Shh pathway can cause severe developmental defects in organs. Therefore chemicals that interfere with the pathway are potential developmental toxicants. A cell line designated 3T3Gli1-Luc (DMB/OARSA/CFSAN/FDA, Laurel, MD), a NIH/3T3 derived clone containing stably integrated Gli1-Luc reporter is used to detect chemical interference of the Shh pathway, by changes in the expression of the firefly Luc gene under the control of the Gli1 transcriptional response element. This cell line was used to screen Tox21 libraries for identifying and prioritizing the potential developmental toxicants that interfere Shh pathway.
3T3 Gli1-Luc cells were dispensed at 2,000 per well in 5uL of culture medium into white solid bottom 1536-well plates (Greiner Bio-One, Monroe, NC) using a Multidrop Combi (Thermo Scientific, Waltham, MA) dispenser. The assay plates were incubated at 37 C and 5% CO2 for 4hr, and then 23nL of compounds dissolved in DMSO and positive control were transferred using a Pintool station (Wako, San Diego, CA). The assay plates were incubated at 37C and 5% CO2 for 24hr. For luciferase read, 4uL of Amplite Luciferase reporter gene assay reagent (AAT Bioquest, Inc. Sunnyvale, CA) was added to each well of the assay plates using Flying Reagent Dispenser (FRD, Aurora Discovery, San Diego, CA) and incubated at room temperature for 30min. The luminescence signal was measured using a ViewLux plate reader (Perkin Elmer, Shelton, CT).
Background: qHTS replaces the single test concentration by a dilution series.
Consider `c1ccc2c(c1)Nc1ccccc1S2`, for which the Potency result is “inactive”. As to `CCCCC(C#N)(Cn1cncn1)c1ccc(Cl)cc1` (stereo not given), the Potency result was “inactive”. For `Clc1cccc(C(Cl)(Cl)Cl)n1`, the Potency result is “inactive”.

As to `COc1ccc(O)c(C(C)(C)C)c1`, the Potency entry is “inactive”. Next, `CCC[CH2][Sn]([Cl])([Cl])[CH2]CCC`: “inactive”.

As for `Nc1ccc2ccccc2c1`, the Potency result was “inactive”. To `CC(C)(c1ccc(OCC2CO2)cc1)c1ccc(OCC2CO2)cc1` (stereo not given) belongs “inactive”; to `CCOP(=O)(O)OCC` (tested in a mixture with another compound), “inactive”. Next, `CC(C)Nc1ccc(Nc2ccccc2)cc1`: “inactive”; `C[N+](C)(C)CC(=O)[O-]`: “inactive”; `CCOP(=S)(OCC)SCSC(C)(C)C`: “inactive”. `CNC(=S)S`: the Potency result was “inactive”.

`ClC(Cl)(Cl)Br`: the Potency result is “inactive”. Turning to `CCC[CH2][Sn]([Cl])([CH2]CCC)[CH2]CCC`, the Potency result is “inactive”.

Regarding `O=NN(c1ccccc1)c1ccccc1`, the Potency result was “inactive”. On to `[CH3][Sn]([Cl])([Cl])[Cl]`, for which the Potency result is “inactive”. In the case of `CN(C)c1ccccc1`, the Potency entry was “inactive”. For `N#Cc1cccnc1`, the Potency result was “inactive”.

For `C[N+](C)(C)C`, the Potency entry was “inactive”. As for `Cn1c(-c2ccccc2)cc(-c2ccccc2)[n+]1C`, the Potency entry was “inactive”. Consider `CN(C)P(=O)(N(C)C)N(C)C`, for which the Potency result was “inactive”. In the case of `CCCCOCC1CO1` (stereo not given), the Potency entry is “inactive”. Regarding `Clc1cccc(Cl)c1`, the Potency entry is “inactive”. As for `CC(C)(c1ccccc1)c1ccc(O)c(C(C)(C)c2ccccc2)c1`, the Potency entry is “inactive”. Turning to `Cl`, the Potency result was “inactive”. Turning to `CCC(=O)Nc1ccc(Cl)c(Cl)c1`, the Potency result was “inactive”.

`Brc1ccc(Br)cc1`: the Potency entry is “inactive”. Next, `CNC(=O)Oc1cccc2c1OC(C)(C)C2`: “inactive”. Take `CC1CC(=O)O1` (stereo not given): the Potency result was “inactive”.

Consider `CCOP(=S)(OCC)OP(=S)(OCC)OCC`, for which the Potency entry is “inactive”. For `N#CCCCCC#N`, the Potency entry was “inactive”.

Consider `CC1=C(C(=O)Nc2ccccc2)SCCO1`, for which the Potency result was “inactive”.

Consider `COP(=S)(OC)Oc1ccc(S(=O)(=O)N(C)C)cc1`, for which the Potency entry was “inactive”. For the compound `COc1ccc(CO)cc1`, the Potency result is “inactive”. For `N#Cc1nn(-c2c(Cl)cc(C(F)(F)F)cc2Cl)c(N)c1S(=O)C(F)(F)F` (stereo not given), the Potency entry was “inactive”. In the case of `C[C@]12CC[C@H]3[C@@H](CCC4=CC(=O)CC[C@@H]43)[C@@H]1CC[C@@H]2O`, the Potency result is “inactive”. On to `COP(=O)(NC(C)=O)SC` (stereo not given), for which the Potency result was “inactive”. As for `ClCC(Cl)CCl`, the Potency entry was “inactive”.

Consider `CCCCCCCCCCCCCl`, for which the Potency entry is “inactive”. Next, `OCCOCCO`: “inactive”.
